Several values for one entry are separate records, joined by “and”; a condition that tells them apart may be missing. Equal values may be shown once. The source holds several records for some structures; these can differ, active in one and inactive in another. Activity calls are given as the source filed them. Where a call stands in place of a potency, no number is given. Unless noted, calls follow the shape of the dose curve; as a rule, active = well fitted curve in the direction sought with a large enough effect in the repeat runs; inconclusive = weak or mixed curves; inactive = no such curve, though single readings can be large; an effect the other way counts as inactive or inconclusive.
How the values were obtained:
[1] = molecular target: Aryl hydrocarbon receptor (Homo sapiens) (UniProt P35869); assay: qHTS assay to identify small molecule that activate the aryl hydrocarbon receptor (AhR) signaling pathway (AID 743085); also: nearly all actives have a fitted effect of over 15% in size; also: potency is read from the fitted curve at half-maximal effect;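 as to activation: HG2L7.5c1 human HepG2 liver cells with stably integrated DRE-driven firefly reporter; series mostly up to about 70 µM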
Method in brief: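 HepG2 cells stably carrying a 20-DRE firefly luciferase reporter (HG2L7.5c1) treated with compound for 24 hr at 37C. Luciferase read by ONE-Glo luminescence, with CellTiter-Fluor viability read first.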

[2] = qHTS assay for small molecule disruptors of the mitochondrial membrane potential (AID 720635); also: potency is read from the fitted curve at half-maximal effect
Method in brief: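 HepG2 cells exposed to compound 1 hr at 37C, then Mito-MPS dye 30 min. Ratio read of aggregate (540/590 nm) versus monomer (490/535 nm) fluorescence.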

[3] = qHTS assay to test for compound auto fluorescence at 535 nm (green) in HepG2 cells (AID 720675)
[4] = qHTS assay to test for compound auto fluorescence at 535 nm (green) in HEK293 cells (AID 720680)
[5] = qHTS assay to test for compound auto fluorescence at 590 nm (red) in HEK293 cell free culture (AID 720683)
Method in brief: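 Cell-free wells of DMEM with 10% FBS received compound, and intrinsic fluorescence was read at excitation/emission 540/590 nm. Values expressed as equivalence to Rose Bengal sodium.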

[6] = qHTS assay to test for compound auto fluorescence at 590 nm (red) in HepG2 cell free culture (AID 720684)
Method in brief: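 Compound was pinned into wells holding MEM with 10% FBS and no cells, and red fluorescence was read at Ex/Em 540/590 nm. Signal is expressed as auto fluorescence equivalency relative to Rose Bengal sodium.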

[7] = qHTS assay to test for compound auto fluorescence at 460 nm (blue) in HepG2 cells (AID 720687)
Method in brief: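 HepG2 cells in MEM with 10% FBS, attached overnight at 37 C, were exposed to compound or DMSO for 1 hr at 37 C, 5% CO2. Blue fluorescence was read at 405/460 nm, with triamterene as reference fluorophore.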

[8] = molecular target: Glucocorticoid receptor (Homo sapiens) (UniProt P04150); assay: qHTS assay to identify small molecule agonists of the glucocorticoid receptor (GR) signaling pathway (AID 720691; active = well fitted activation curve with a large enough effect in the signal ratio in the repeat runs, not every such curve was filed as active; inconclusive = weak or mixed curves, or effect the other way; inactive = no such curve, though single readings can be large or run the other way; the % refers to the signal ratio)
Method in brief: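 GR-bla HeLa cells (beta-lactamase reporter under glucocorticoid response element) were plated 4 h at 37 C/5% CO2, given compounds in DMSO, and incubated 18 h at 37 C. LiveBLAzer B/G FRET substrate was added for 2 h at room temperature, then fluorescence intensity read.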

[9] = qHTS assay for identifying genotoxic compounds that show differential cytotoxicity against isogenic chicken DT40 cell lines with known DNA damage response pathways - Rad54/Ku70 mutant cell line (AID 743015); also: nearly all actives have a fitted effect of over 60% in size; also: potency is read from the fitted curve at half-maximal effect
[10] = qHTS assay to identify small molecule antagonists of the androgen receptor (AR) signaling pathway - cell viability counter screen (AID 743033; also: nearly all actives have a fitted effect of over 45% in size)
[11] = molecular target: Estrogen receptor (Homo sapiens) (UniProt P03372); assay: qHTS assay to identify small molecule agonists of the estrogen receptor alpha (ER-alpha) signaling pathway (AID 743075; calls by dose curve;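 also: HEK293 GripTite cells with ER-alpha and UAS-driven beta-lactamase reporter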; also: potency is read from the fitted curve at half-maximal effect)
[12] = molecular target: Estrogen receptor (Homo sapiens) (UniProt P03372); assay: qHTS assay to identify small molecule agonists of the estrogen receptor alpha (ER-alpha) signaling pathway using the BG1 cell line (AID 743079); also: nearly all actives have a fitted effect of over 20% in size; also: potency is read from the fitted curve at half-maximal effect
[13] = qHTS assay to identify small molecule antagonists of the estrogen receptor alpha (ER-alpha) signaling pathway using the BG1 cell line (AID 743080; calls by dose curve;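 also: BG1 cells stimulated with 17beta-estradiol alongside compound; series mostly up to about 70 µM; nearly all actives have a fitted effect of over 25% in size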)
Method in brief: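 Readout is ONE-Glo luminescence, taken 30 min at room temperature after reagent addition, preceded by a CellTiter-Fluor viability read; BG1-Luc-4E2 cells had received compound and 17beta-estradiol for 21.5 h at 37 C.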

[14] = molecular target: Nuclear receptor subfamily 1 group I member 2 (Homo sapiens) (UniProt O75469); assay: Human pregnane X receptor (PXR) activation by small molecules, qHTS assay (AID 1346985); also: nearly all actives have a fitted effect of over 40% in size
Method in brief: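 DPX-2 cells (HepG2 co-transfected with a PXR response element and a CYP3A4-promoter luciferase construct) were seeded at 2,000 per well, rested 5 hr at 37C, then exposed to DMSO-dissolved compounds for 24 hr. Activation was read as luciferase luminescence.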

[15] = qHTS assay to test for compound auto fluorescence at 460 nm (blue) in HepG2 cell free culture (AID 720685)
Method in brief: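 Compound (23 nL) or DMSO pinned into cell-free MEM with 10% FBS; blue fluorescence read at 405/460 nm excitation/emission, expressed as auto-fluorescence equivalency to triamterene.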

[16] = qHTS assay for identifying genotoxic compounds that show differential cytotoxicity against isogenic chicken DT40 cell lines with known DNA damage response pathways - wild type cell line (AID 743012); also: nearly all actives have a fitted effect of over 60% in size; also: potency is read from the fitted curve at half-maximal effect
Method in brief: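 Parental DNA repair-proficient DT40 cells, 300 per well, were pre-incubated ~0.5 h at 37 C/5% CO2, pin-dosed with compounds in DMSO, then incubated 40 h. Viability was read as CellTiter-Glo luminescence after 30 min at room temperature.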

[17] = qHTS assay to identify small molecule antagonists of the thyroid receptor (TR) signaling pathway - cell viability counter screen (AID 743064); also: nearly all actives have a fitted effect of over 50% in size
Method in brief: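 GH3.TRE-Luc rat pituitary cells dosed after 4 hr plating, co-stimulated with T3 at 1 nM final, incubated 23.5 h at 37 C. Viability measured in the same wells by CellTiter-Fluor fluorescence after 30 min further at 37 C.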

[18] = qHTS assay to identify small molecule antagonists of the thyroid receptor (TR) signaling pathway (AID 743065); also: series mostly up to about 70 µM; nearly all actives have a fitted effect of over 55% in size
Method in brief: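 GH3.TRE-Luc rat pituitary cells (two TREs driving luciferase) were dosed with compound, then stimulated with 1 nM T3 (final) for 23.5 h at 37 C. ONE-Glo luminescence was the read-out, with CellTiter-Fluor fluorescence as the cytotoxicity counter-screen.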

[19] = molecular target: Peroxisome proliferator-activated receptor gamma (Homo sapiens) (UniProt P37231); assay: qHTS assay to identify small molecule agonists of the peroxisome proliferator-activated receptor gamma (PPARg) signaling pathway (AID 743094; active = well fitted activation curve with a large enough effect in the signal ratio in the repeat runs, not every such curve was filed as active; inconclusive = weak or mixed curves, or effect the other way; inactive = no such curve, though single readings can be large or run the other way; the % refers to the signal ratio)
Method in brief: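 GeneBLAzer PPARg UAS-bla HEK293H cells carrying a stably integrated beta-lactamase reporter were pre-incubated 5 h at 37C, then exposed to compounds in DMSO for 17 h at 37C; LiveBLAzer B/G FRET substrate was added for 1 h at room temperature and fluorescence read.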

[20] = qHTS assay to test for compound auto fluorescence at 535 nm (green) in HepG2 cell free culture (AID 720686)

Sequence of Peroxisome proliferator-activated receptor gamma (Homo sapiens) (P37231 whole entry, looked up): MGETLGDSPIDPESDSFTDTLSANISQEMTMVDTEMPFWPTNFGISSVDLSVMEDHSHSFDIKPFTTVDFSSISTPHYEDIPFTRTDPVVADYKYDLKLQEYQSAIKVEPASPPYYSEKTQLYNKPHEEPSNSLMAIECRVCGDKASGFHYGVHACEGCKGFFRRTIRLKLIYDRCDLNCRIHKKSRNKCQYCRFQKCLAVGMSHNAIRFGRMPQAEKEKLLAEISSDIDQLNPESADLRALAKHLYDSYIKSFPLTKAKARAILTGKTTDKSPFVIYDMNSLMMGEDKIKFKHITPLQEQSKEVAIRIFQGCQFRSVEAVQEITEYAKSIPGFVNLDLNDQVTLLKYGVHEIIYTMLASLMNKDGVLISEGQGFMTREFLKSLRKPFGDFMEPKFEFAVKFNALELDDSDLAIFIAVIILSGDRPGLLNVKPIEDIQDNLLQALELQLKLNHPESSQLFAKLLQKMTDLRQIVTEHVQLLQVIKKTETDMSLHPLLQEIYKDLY
Sequence of Glucocorticoid receptor (Homo sapiens) (P04150 whole entry, looked up): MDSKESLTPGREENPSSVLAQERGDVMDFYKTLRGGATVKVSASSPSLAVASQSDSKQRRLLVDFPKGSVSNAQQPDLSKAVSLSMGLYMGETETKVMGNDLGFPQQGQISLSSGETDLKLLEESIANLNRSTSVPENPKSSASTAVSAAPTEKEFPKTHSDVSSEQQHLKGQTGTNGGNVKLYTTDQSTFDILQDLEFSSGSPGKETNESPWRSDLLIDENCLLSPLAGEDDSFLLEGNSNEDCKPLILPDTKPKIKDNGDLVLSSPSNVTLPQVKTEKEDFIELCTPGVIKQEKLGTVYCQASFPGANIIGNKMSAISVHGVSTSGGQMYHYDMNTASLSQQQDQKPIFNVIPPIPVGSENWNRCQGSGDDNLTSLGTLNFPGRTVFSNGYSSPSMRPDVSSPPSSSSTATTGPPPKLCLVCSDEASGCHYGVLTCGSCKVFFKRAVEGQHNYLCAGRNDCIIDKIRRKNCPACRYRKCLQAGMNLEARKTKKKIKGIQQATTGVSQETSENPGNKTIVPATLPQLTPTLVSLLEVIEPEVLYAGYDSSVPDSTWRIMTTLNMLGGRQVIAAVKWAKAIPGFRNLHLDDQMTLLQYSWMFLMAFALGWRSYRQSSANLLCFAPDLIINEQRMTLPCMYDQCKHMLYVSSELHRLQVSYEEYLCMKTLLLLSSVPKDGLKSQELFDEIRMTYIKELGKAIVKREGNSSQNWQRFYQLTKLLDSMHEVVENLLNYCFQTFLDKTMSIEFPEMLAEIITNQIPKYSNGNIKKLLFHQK
Sequence of Aryl hydrocarbon receptor (Homo sapiens) (P35869 whole entry, looked up): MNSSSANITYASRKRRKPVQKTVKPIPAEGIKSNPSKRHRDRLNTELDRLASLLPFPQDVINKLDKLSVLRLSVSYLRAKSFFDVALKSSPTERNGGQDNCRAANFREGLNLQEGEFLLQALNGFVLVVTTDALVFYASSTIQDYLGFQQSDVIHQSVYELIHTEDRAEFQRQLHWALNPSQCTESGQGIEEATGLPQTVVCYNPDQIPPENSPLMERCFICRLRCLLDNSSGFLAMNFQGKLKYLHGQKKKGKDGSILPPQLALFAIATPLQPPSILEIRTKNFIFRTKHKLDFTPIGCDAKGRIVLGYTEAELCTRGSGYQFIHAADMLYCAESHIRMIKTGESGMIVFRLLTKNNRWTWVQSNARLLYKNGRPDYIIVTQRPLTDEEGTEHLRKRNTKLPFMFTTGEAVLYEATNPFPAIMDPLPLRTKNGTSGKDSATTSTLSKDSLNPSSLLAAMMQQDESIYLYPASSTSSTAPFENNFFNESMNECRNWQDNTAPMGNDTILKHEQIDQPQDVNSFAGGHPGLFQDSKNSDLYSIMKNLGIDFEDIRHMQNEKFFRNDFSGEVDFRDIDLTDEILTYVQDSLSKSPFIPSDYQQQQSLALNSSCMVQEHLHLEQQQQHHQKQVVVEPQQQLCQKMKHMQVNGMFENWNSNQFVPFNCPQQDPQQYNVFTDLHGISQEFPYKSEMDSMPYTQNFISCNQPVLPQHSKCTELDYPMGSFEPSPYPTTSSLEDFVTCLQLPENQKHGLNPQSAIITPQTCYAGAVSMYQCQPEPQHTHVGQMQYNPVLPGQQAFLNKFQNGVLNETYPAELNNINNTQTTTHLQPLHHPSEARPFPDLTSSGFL
Sequence of Estrogen receptor (Homo sapiens) (P03372 whole entry, looked up): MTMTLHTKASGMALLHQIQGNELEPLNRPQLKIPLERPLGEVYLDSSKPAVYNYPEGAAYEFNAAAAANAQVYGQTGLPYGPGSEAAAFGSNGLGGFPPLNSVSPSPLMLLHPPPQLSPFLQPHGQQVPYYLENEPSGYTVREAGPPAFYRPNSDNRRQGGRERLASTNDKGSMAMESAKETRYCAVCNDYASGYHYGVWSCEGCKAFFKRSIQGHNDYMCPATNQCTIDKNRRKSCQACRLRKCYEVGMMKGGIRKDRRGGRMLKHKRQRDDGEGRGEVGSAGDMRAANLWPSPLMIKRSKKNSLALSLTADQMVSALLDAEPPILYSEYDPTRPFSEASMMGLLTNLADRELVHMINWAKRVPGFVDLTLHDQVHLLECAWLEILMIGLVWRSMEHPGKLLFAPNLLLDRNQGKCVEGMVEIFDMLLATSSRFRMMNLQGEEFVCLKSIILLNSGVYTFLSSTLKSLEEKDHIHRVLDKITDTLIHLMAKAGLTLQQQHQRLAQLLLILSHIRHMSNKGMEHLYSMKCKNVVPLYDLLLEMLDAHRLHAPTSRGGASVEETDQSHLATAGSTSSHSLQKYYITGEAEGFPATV

| SMILES | Potency [1] | Potency [2] | Potency [3] | Potency [4] | outcome [5] | outcome [6] | Potency [7] | Potency [8] | Potency [9] | Potency [10] | Potency [11] | Potency [12] | Potency [13] | Potency [14] | Potency [15] | Potency [16] | Potency [17] | Potency [18] | Potency [19] | Potency [20] |
| --- | --- | --- | --- | --- | --- | --- | --- | --- | --- | --- | --- | --- | --- | --- | --- | --- | --- | --- | --- | --- |
| Cc1ccc([N+](=O)[O-])cc1N | 61.1 µM (active) |  |  |  |  |  |  |  |  |  |  |  |  |  |  |  |  |  |  |  |
| Cc1ccccc1-n1c(C)nc2ccccc2c1=O |  | inactive | inactive | inactive | inactive | inactive | inactive | inactive | 60.4 µM (active) | inactive | inactive | inactive and 53.9 µM (active) | inactive | inactive |  |  |  |  |  |  |
| Clc1ccc2c(c1)C(c1ccccc1)=NCc1nncn1-2 | inactive | inactive |  | inactive | inactive | inactive | inactive | inactive | inactive | inactive | inactive | inactive | inactive | inactive | inactive | inactive | inactive | inactive | inactive |  |
| C[C@@H](CO)NC(=O)[C@@H]1C=C2c3cccc4[nH]cc(c34)C[C@H]2N(C)C1 | inactive | 9.44 µM (active) |  | inactive | inactive | inactive | inactive | inactive | inactive | inactive |  |  |  | inactive |  | inactive |  | inactive | inactive | inactive |
| CC[N+](C)(CC)CCOC(=O)C(O)(c1ccccc1)c1ccccc1 | inactive | inactive | inactive | inactive | inactive | inactive | inactive | inactive | inactive | inactive | inactive | inactive | inactive | inactive | inactive | inactive |  | inactive | inactive | inactive |
| CC(=O)OCC(=O)[C@H]1CC[C@H]2[C@@H]3CC[C@H]4C[C@H](O)CC[C@]4(C)[C@H]3C(=O)C[C@]12C | inactive | inactive | inactive | inactive |  | inactive | inactive | inactive | inactive | inactive | inactive | inactive | inactive | inactive | inactive | inactive | inactive | inactive |  | inactive |
| CCC(=O)O[C@]1(c2ccccc2)CCN(C)C[C@H]1C | inactive | inactive | inactive | inactive | inactive | inactive |  |  |  | inactive | inactive | inactive | inactive | inactive |  |  |  |  | inactive | inactive |
| COc1ccc2c3c1O[C@H]1[C@@H](O)C=C[C@H]4[C@@H](C2)NCC[C@@]341 | inactive | inactive | inactive | inactive | inactive | inactive | inactive | inactive | inactive | inactive | inactive | inactive | inactive | inactive |  |  | inactive | inactive | inactive | inactive |
| CCC(N)Cc1c[nH]c2ccccc12 (configuration not stated) | inactive and 30.7 µM (active) | 21.1 µM (active) | inactive | inactive | inactive | inactive | inactive |  |  |  |  |  | inactive | inactive | inactive | inactive and 68.8 µM (active) |  | inactive | inactive |  |
| C[C@]12CC[C@H]3[C@@H](CCC4=C(O)C(=O)CC[C@@H]43)[C@@H]1CC[C@@H]2OC(=O)CCC1CCCC1 | inactive | inactive | inactive |  | inactive | inactive |  | inactive | inactive | inactive | 0.952 µM [inconclusive] (active) | 0.119 µM (active) | inactive | inactive |  | inactive | inactive | inactive | inactive | inactive |
| CCCCNCC(O)c1ccc(O)cc1 (configuration not stated) |  | inactive | inactive | inactive |  | inactive | inactive | inactive | inactive | inactive |  |  |  | inactive | inactive | inactive | inactive | inactive |  | inactive |
| [S]=[Sb](=[S])[S][Sb](=[S])=[S] | inactive | inactive | inactive |  | inactive | inactive |  | inactive | inactive | inactive | inactive | inactive | inactive | inactive | inactive |  | inactive | inactive | inactive | inactive |
| C[C@@H](Cc1ccccc1)N(C)C |  | inactive | inactive |  | inactive | inactive | inactive |  | inactive | inactive |  |  |  | inactive | inactive | inactive |  | inactive | inactive | inactive |
| CC(C)(C)c1ccc(O)cc1 |  | 55.8 µM (active) and 43.3 µM (active) | inactive |  | inactive | inactive | inactive |  |  |  |  |  |  |  | inactive |  |  |  |  | inactive |
| CC(Cc1ccccc1)NC=O (configuration not stated) | inactive | inactive | inactive | inactive | inactive | inactive | inactive |  | inactive |  |  |  |  | inactive |  | inactive | inactive | inactive | inactive | inactive |
| CCC(=O)O[C@@](Cc1ccccc1)(c1ccccc1)[C@@H](C)CN(C)C |  | inactive | inactive | inactive | inactive | inactive | inactive |  | inactive |  |  |  |  | inactive | inactive | inactive |  | inactive |  |  |
| O=C1CCCCC1CN1CCCCC1 (configuration not stated) | inactive | inactive | inactive | inactive | inactive | inactive | inactive | inactive |  | inactive | inactive | inactive | inactive | inactive | inactive | 23.7 µM (active) | inactive |  |  | inactive |

From PubChem BioAssay (Tox21)
